In PubChem BioAssay (EPA / NIEHS) one finds outcome and AC50 data, which are given here for 15 compounds.

Assay [1] can be described thus: ATG_TGFb_CIS: Attagene CIS-FACTORIAL HepG2 Assay for human Transforming Growth Factor (TGF) (AID 2282967). Particulars: HepG2 Attagene CIS TGFb reporter, mRNA transcription; actives raise or lower the signal. The gist of the method:
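HepG2 cells transiently transfected with cis-promoter-driven multiplexed reporter units; 24 h compound exposure. Reporter mRNA measured by RT-PCR, 6-FAM labeling, HpaI digestion and capillary electrophoresis; bidirectional fit versus DMSO baseline.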

Assay [2] can be described thus: ATG_VDRE_CIS: Attagene CIS-FACTORIAL HepG2 Assay for human Vitamin D Receptor Element (VDRE) (AID 2282968). The conditions noted are these: HepG2 VDRE cis-reporter transcription, actives raise or lower the signal. The gist of the method: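 Reporter mRNA induction, quantified by capillary electrophoresis of fluorescently labelled RT-PCR products, was read 24 h after dosing HepG2 cells carrying transiently transfected cis-regulated reporter units; gain or loss relative to DMSO.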

For assay [3], the target named is Nuclear receptor subfamily 1 group I member 3 (Homo sapiens) (UniProt Q14994). In words: ATG_CAR_TRANS: Attagene TRANS-FACTORIAL HepG2 Assay for human Constitutive Androstane Receptor (CAR) (AID 2282969; active = hit-call score of the fitted dose curve at least 0.9, where 1 is the maximum;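 also: activators raise reporter mRNA above DMSO so AC50 marks induction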). Particulars: HepG2 Attagene TRANS-FACTORIAL CAR reporter. The gist of the method:
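Readout is reporter mRNA induction, quantified by fluorescent primer extension and capillary electrophoresis after RT-PCR. Cells were HepG2 transiently carrying chimeric NR-Gal4 constructs with GAL4-UAS reporters, treated for 24 h; activity scored upward from DMSO.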

Assay [4] concerns the target Estrogen receptor (Homo sapiens) (UniProt P03372). As to the kind of experiment: ATG_ERa_TRANS: Attagene TRANS-FACTORIAL HepG2 Assay for human Estrogen Receptor alpha (ERa) (AID 2282970; active = hit-call score of the fitted dose curve at least 0.9, where 1 is the maximum). Particulars: HepG2 Attagene TRANS ERa GAL4 reporter, mRNA. Summed up:
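Transactivation via ERa-Gal4 chimera in HepG2; 24 hour incubation; reporter mRNA detected by fluorescence RT-PCR and capillary electrophoresis.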

For assay [5], the target named is Steroid hormone receptor ERR1 (Homo sapiens) (UniProt P11474). As to the kind of experiment: ATG_ERRa_TRANS: Attagene TRANS-FACTORIAL HepG2 Assay for human Estrogen-Related Receptor alpha (ERRa) (AID 2282971; active = hit-call score of the fitted dose curve at least 0.9, where 1 is the maximum). The conditions noted are these: HepG2 Attagene TRANS reporter, ERRa transactivation. The gist of the method: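 HepG2 cells were transiently transfected with multiple GAL4-UAS reporter units, then dosed with compound for 24 h. Total RNA was reverse-transcribed, reporter cDNA PCR-amplified and fluorescently labelled, and fragments resolved by capillary electrophoresis; induction was compared with DMSO.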
Sequence of Steroid hormone receptor ERR1 (Homo sapiens) (P11474 whole entry, looked up, the tested form may be a part): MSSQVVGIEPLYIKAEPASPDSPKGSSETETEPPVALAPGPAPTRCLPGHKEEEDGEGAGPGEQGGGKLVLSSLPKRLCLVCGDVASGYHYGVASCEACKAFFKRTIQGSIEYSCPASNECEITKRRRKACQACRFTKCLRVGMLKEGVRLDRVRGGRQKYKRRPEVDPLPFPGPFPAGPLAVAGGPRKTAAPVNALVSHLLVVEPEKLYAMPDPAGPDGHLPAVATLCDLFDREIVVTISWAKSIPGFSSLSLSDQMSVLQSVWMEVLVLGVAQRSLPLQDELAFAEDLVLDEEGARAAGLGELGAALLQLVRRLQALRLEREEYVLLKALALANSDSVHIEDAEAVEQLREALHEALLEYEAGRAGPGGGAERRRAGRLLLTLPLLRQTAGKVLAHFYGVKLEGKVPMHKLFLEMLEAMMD

For assay [6], the target named is X-box-binding protein 1 (Homo sapiens) (UniProt P17861). In words: ATG_Xbp1_CIS: Attagene CIS-FACTORIAL HepG2 Assay for human X-box Binding Protein 1 (XBP1) (AID 2282972). The conditions noted are these: HepG2 XBP1 cis-element reporter, Attagene multiplex; actives raise or lower the signal. Summed up:
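HepG2, transient MRTU transfection (cis-promoter driven), 24 h compound exposure. Total RNA → oligo(dT) RT → PCR → 6-FAM labeling → HpaI cut → CE. Bidirectional fit vs DMSO.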

Assay [7] concerns the target Androgen receptor (Homo sapiens) (UniProt P10275). In words: ATG_AR_TRANS: Attagene TRANS-FACTORIAL HepG2 Assay for human Androgen Receptor (AR) (AID 2282973; active = hit-call score of the fitted dose curve at least 0.9, where 1 is the maximum). The conditions noted are these: HepG2 Attagene TRANS-FACTORIAL AR reporter transcription. The gist of the method:
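Transfected HepG2, 24 h treatment, chimeric NR-Gal4 driving GAL4-UAS reporters. mRNA induction by RT-PCR/capillary electrophoresis fluorescence; DMSO as negative control and baseline.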

Assay [8] can be described thus: ATG_M_19_TRANS: Attagene TRANS-FACTORIAL HepG2 Assay for M19 Transcription Factor (Internal Marker) (AID 2282974; active = hit-call score of the fitted dose curve at least 0.9, where 1 is the maximum). The conditions noted are these: HepG2 Attagene TRANS-FACTORIAL M19 internal marker reporter. Summed up:
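Using RT-PCR and capillary electrophoresis, reporter mRNA from transiently transfected human HepG2 cells was quantified following 24 h exposure; activity was fitted in the positive direction against DMSO.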

Assay [9] in a line: ATG_GAL4_TRANS: Attagene TRANS-FACTORIAL HepG2 Assay for GAL4 (Internal Marker) (AID 2282976; active = hit-call score of the fitted dose curve at least 0.9, where 1 is the maximum). Particulars: HepG2 Attagene TRANS GAL4 internal marker reporter. As to the method: ATG_TRANS is a cell-based, multiplexed-readout assay that uses HepG2, a human liver cell line, with measurements taken at 24 hours after chemical dosing in a 24-well plate.ATG_GAL4_TRANS is one of 30 assay component(s) measured or calculated from the ATG_TRANS assay. It is designed to make measurements of mRNA induction, a form of inducible reporter, as detected with fluorescence intensity signals by Reverse transcription polymerase chain reaction (RT-PCR) and Capillary electrophoresis technology.Data from the assay component ATG_GAL4_TRANS was analyzed into 1 assay endpoint. This assay endpoint, ATG_GAL4_TRANS, was analyzed in the positive analysis fitting direction relative to DMSO as the negative control and baseline of activity. Using a type of inducible reporter, measures of mRNA for gain-of-signal activity can be used to understand the background control at the transcription factor-level as they relate to the gene . Furthermore, this assay endpoint can be referred to as a secondary readout, because this assay has produced multiple assay endpoints where this one serves a background control function. To generalize the intended target to other relatable targets, this assay endpoint is annotated to the background measurement intended target family, where the subfamily is baseline control.
Human liver HepG2 cells are transiently transfected with multiple reporter transcription units (MRTUs) in 6-well plates using FuGene 6 reagent (Roche; 3 ml FuGene/1 mg DNA). The MRTU constructs are regulated by a cis-regulating element (promoter). […] A major difference between the CIS and TRANS system is that in CIS activities of endogenous TFs are measured, whereas the TRANS assay evaluates changes in activities of exogenous, chimeric NR-Gal4 proteins. […] At the end of 24 hour incubation, total RNA was isolated using TriZol reagent (Invitrogen). The isolated RNA is then reverse-transcribed using oligo(dT) primer and Mo-MLV reverse transcriptase (Invitrogen) with DNAse I (Ambion) treatment for 30 min. The one-tenth of the produced cDNA was amplified by PCR using Taq DNA polymerase (Invitrogen) and two reporter sequence-specific primers. The PCR products were fluorescently labeled by primer extension with 6-arboxyfluorescein (6-FAM) 5'-labeled reporter sequence-specific primer (2 min at 95 C, 20 s at 68 C and 10 min at 72 C) and these products were digested with 5U of HpaI (New England Biolabs) for 2h at 37 C. The fragments were purified using Qiaquick PCR columns (Qiagen), analyzed on an ABI 3130xL genetic analyzer (Applied Biosystems) with peak positions identified by using a set of X-rhodamine (ROX)-labeled MapMarker1000 molecular weight standards (BioVentures). The raw capillary electrophoresis data was processed using Attagraph software (Attagene).

A word on the AC50: it is the midpoint of the concentration-response curve, whichever way the signal moves.

Records with an inconclusive call do not appear. Active and inactive are the calls of the source. The calls were made as follows, unless noted: active = hit-call score of the fitted dose curve at least 0.9, where 1 is the maximum; inactive = score below 0.9.

Sequence of X-box-binding protein 1 (Homo sapiens) (P17861 whole entry, looked up): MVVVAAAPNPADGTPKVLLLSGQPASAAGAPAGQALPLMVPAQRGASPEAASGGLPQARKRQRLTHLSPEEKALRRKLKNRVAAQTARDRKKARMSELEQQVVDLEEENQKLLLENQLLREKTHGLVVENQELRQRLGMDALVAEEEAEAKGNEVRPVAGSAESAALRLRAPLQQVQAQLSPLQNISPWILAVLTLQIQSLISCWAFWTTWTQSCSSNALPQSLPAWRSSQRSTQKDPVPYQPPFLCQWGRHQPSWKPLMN
Sequence of Androgen receptor (Homo sapiens) (P10275 whole entry, looked up, the tested form may be a part): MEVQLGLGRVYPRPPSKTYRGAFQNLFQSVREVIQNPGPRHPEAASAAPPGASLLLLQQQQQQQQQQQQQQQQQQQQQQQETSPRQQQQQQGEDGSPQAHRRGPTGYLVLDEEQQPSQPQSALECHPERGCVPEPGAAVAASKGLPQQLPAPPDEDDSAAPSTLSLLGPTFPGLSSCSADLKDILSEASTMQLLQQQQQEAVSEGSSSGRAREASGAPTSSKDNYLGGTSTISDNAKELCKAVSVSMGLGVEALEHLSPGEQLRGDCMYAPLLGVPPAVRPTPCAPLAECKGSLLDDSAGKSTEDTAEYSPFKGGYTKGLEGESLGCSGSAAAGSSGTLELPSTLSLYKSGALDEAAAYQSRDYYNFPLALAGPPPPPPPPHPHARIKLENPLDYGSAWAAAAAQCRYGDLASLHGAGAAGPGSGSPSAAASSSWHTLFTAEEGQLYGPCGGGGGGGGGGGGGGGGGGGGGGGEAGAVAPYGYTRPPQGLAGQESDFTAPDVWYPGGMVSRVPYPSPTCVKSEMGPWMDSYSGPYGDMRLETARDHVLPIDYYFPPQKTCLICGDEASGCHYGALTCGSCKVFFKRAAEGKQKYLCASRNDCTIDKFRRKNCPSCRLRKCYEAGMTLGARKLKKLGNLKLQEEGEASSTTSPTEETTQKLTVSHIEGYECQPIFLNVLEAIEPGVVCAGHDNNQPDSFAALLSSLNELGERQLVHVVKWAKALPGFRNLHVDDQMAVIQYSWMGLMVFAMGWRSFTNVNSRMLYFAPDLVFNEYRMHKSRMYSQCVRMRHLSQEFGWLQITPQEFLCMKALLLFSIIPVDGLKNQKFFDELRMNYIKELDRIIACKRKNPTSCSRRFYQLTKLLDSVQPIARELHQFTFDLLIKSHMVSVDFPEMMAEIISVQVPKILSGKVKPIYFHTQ
Sequence of Nuclear receptor subfamily 1 group I member 3 (Homo sapiens) (Q14994 whole entry, looked up, the tested form may be a part): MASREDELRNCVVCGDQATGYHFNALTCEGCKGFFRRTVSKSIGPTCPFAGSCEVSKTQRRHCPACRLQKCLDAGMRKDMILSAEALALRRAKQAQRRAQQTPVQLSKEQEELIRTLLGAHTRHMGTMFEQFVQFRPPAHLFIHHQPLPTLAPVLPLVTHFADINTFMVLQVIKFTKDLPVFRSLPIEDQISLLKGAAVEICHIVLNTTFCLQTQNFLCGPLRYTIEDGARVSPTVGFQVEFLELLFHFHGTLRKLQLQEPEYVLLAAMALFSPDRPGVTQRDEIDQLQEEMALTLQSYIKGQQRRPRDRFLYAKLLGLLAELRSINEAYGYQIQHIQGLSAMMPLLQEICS
Sequence of Estrogen receptor (Homo sapiens) (P03372 whole entry, looked up, the tested form may be a part): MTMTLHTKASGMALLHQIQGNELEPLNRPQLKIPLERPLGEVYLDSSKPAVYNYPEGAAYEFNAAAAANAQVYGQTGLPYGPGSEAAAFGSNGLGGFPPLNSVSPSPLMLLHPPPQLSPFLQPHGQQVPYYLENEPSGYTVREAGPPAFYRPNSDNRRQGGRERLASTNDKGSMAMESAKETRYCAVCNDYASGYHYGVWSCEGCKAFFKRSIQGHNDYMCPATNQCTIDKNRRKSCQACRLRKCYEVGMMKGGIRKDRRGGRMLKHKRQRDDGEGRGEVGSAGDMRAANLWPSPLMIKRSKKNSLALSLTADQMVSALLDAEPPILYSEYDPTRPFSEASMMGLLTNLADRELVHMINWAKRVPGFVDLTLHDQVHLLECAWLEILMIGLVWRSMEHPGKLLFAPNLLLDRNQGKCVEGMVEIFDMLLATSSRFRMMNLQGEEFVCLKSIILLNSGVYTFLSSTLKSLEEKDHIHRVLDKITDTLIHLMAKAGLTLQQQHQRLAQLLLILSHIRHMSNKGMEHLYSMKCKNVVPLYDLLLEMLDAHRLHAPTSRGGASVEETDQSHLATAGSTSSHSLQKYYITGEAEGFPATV

On to `COP(=O)(OC)SCn1c(=O)oc2cc(Cl)cnc21`, for which the call in assay [1], in assay [2], in assay [3], in assay [4], in assay [5] and in [6] was inactive. The result in assay [7] and in assay [8] was inactive.
Take `CC(COc1ccc(Oc2ccccc2)cc1)Oc1ccccn1` (centres undefined): the result in [1], in assay [3], in assay [5] and in [6] was inactive. Also, the half-maximal activity concentration (AC50) in assay [2] was 16 µM (active).
Take `CCc1cccc(CC)c1N(COC)C(=O)CCl`: the result in assay [1], in [4], in [6], in assay [7] and in [8] was inactive. Besides, the AC50 in assay [2] was 7.75 µM (active).
In the case of `CON=C(C(=O)OC)c1ccccc1CON=C(C)c1cccc(C(F)(F)F)c1`, the result in assay [1], in assay [3], in assay [6] and in assay [8] was inactive. Moreover, in [2], the concentration at half-maximal activity (AC50) was 11.1 µM (active).
With `CCc1cnc(C2=NC(C)(C(C)C)C(=O)N2)c(C(=O)O)c1` (centres undefined), the outcome in [1], in [2], in assay [3] and in [6] was inactive.
Regarding `CCOP(=O)(SC(C)CC)N1CCSC1=O` (centres undefined), the compound was classed as inactive in [1], in assay [2], in assay [3], in assay [6] and in [8].
Take `N#CSCSC#N`: the compound was classed as inactive in [1], in assay [2], in [3], in assay [5], in assay [6] and in assay [7]. In addition, the compound was classed as inactive in [8].
Turning to `CCC(CC)Nc1c([N+](=O)[O-])cc(C)c(C)c1[N+](=O)[O-]`, the outcome in [1], in assay [3], in assay [5], in assay [6] and in assay [8] was inactive. Moreover, the half-maximal activity concentration (AC50) in assay [2] is 15.3 µM (active).
Regarding `CNC(=O)Oc1cccc2c1OC(C)(C)O2`, the compound was called inactive in assay [1] and in [4]. The AC50 in assay [2] was 50 µM (active); in [6], 33.2 µM (active).
For the compound `C#CC(C)(C)NC(=O)c1cc(Cl)cc(Cl)c1`, the compound was called inactive in [1], in assay [3], in [6] and in assay [8]. Further, the AC50 in assay [2] was 29.3 µM (active).
Consider `CCC(=O)Nc1ccc(Cl)c(Cl)c1`, for which the compound was called inactive in assay [1], in assay [2], in assay [3], in assay [6], in [7] and in assay [8]. Further, the outcome in [9] was inactive.
With `CCCCOC(=O)[C@@H](C)Oc1ccc(Oc2ccc(C#N)cc2F)cc1`, the compound was called inactive in [1], in [2], in assay [3], in assay [4], in [5] and in assay [6]. In assay [8], the result was inactive.
On to `CCCSP(=O)(OCC)SCCC`, for which the call in assay [1], in [3], in assay [6] and in assay [8] was inactive. For the same compound, the half-maximal activity concentration (AC50) in [2] is 50 µM (active).
As for `COP(=O)(NC(C)=O)SC` (centres undefined), the result in [1], in [2], in assay [3] and in assay [6] was inactive.
For the compound `COP(=O)(OC)C(O)C(Cl)(Cl)Cl` (centres undefined), the outcome in [1], in assay [3], in assay [5] and in [8] was inactive. Moreover, the AC50 in assay [2] is 50 µM (active); in assay [6], 39.7 µM (active).
